TDP-43 yeast inh: inhibitors of TDP-43 toxicity in yeast | Potency, µM (titrated, usually from 46.1 µM), usual class: activators | AID 652104 | TDP-43 expressing yeast growth rescue, BacTiter-Glo, 24 h | actives 1.8% (n = 410,000); further: nearly all actives have a fitted effect of over 50% in size
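Cell-based yeast growth screen: TDP-43 expression induced in galactose, inoculum OD600=0.02 after raffinose pregrowth to mid-log. Read-out BacTiter-Glo luminescence at 24 hr, 30 deg C; inhibition of toxicity seen as signal increase.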
aSyn yeast inh: inhibitors of alpha-synuclein toxicity in yeast; Yeast expressing alpha-synuclein, growth rescue, BacTiter-Glo, 24 h; Potency, µM (doses to about 46.1 µM), hits mostly activators; actives 0.14% (n = 370,000); AID 652106; further: nearly all actives have a fitted effect of over 65% in size
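Screening used galactose-induced yeast with toxic alpha-synuclein levels, exposed to compound for 24 hr at 30 deg C. Cell growth, read with BacTiter-Glo luminescence, gave the measured signal.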
CCT modulator: modulators of cytosolic chaperonin (CCT/TRiC) activity; purified chaperonin ATPase assay, HTRF ADP detection, 30 min; activity change, % (test concentration not listed), hits read low; actives 0.3% (n = 360,000); in the data active means activity change below about -30%
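TRiC (40 or 20 nM final, by batch activity) in 30 mM Tris pH 7.4, 100 mM KCl, 5 mM MgCl2, 1 mM DTT was treated with compound at 76 uM single dose, then 10 uM ATP, 30 min at 37 °C. ADP was read by HTRF Transcreener.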
MmCpn inh: inhibitors of Methanococcus maripaludis chaperonin TRiC (MmCpn); purified Mm-Cpn ATPase, ADP Transcreener TR-FRET; Potency, µM (doses to about 76.9 µM), usual class: inhibitors; actives 0.031% (n = 330,000); AID 504842; further: nearly all actives have a fitted effect of over 80% in size
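Inhibition of chaperonin ATP hydrolysis is measured as reduced ADP production, detected by competitive TR-FRET in which signal falls with ADP. Final enzyme 25 nM and ATP 10 uM, reacted 30 min at 37°C.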
Abeta rescue: restores growth of yeast expressing A-beta42 peptide. yeast expressing A-beta42, growth rescue, OD600, 48 h; response scale: 0% DMSO, 100% iron-clioquinol control. Potency, µM (doses to about 46.1 µM), hits mostly activators. actives 0.063% (n = 410,000). AID 1347071; further: nearly all actives have a fitted effect of over 55% in size
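Yeast A-beta toxicity model in growth medium with pinned compounds, 48 h at 30 C; growth read as absorbance at 600 nm. Normalized to FeCl3/clioquinol equimolar mix (positive) and DMSO (negative).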
FUS suppressor: FUS proteinopathy suppression in yeast. actives 0.24% (n = 390,000). S. cerevisiae FUS-expressing, growth rescue, OD600, 24 h. Potency, µM (series often up to 76.6 µM), actives largely listed as activators; further: nearly all actives have a fitted effect of over 55% in size
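Toxicity suppression screen in FUS-yeast. Cells induced with 2% galactose, starting OD 0.005, treated 24hr at 30C with compounds at multiple final concentrations; growth by OD600.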
A number is an active result; 0 = inactive; ? = inconclusive; - = no result given; [ ] = another dose, or the depositor's remark. Rows were chosen to be rich in hits. Some 2.3% of all compounds tested hit in one or more screens of this group. Unless noted, the call rests on the fitted dose curve; in most records, active means well fitted curve in the direction sought with a large enough effect; inconclusive means small, poorly fitted or top-dose-only effect, or another doubt; inactive means no such curve, though single readings can be large; an effect the other way counts as inactive or inconclusive.

SMILES | TDP-43 yeast inh | aSyn yeast inh | CCT modulator | MmCpn inh | Abeta rescue | FUS suppressor
COc1ccc(COC(=O)C2CCN(S(=O)(=O)c3ccc(F)cc3)CC2)cc1 | 0 | 0 | 0 | 0 | 0 | 0
CC(NC(=S)Nc1cccc(C(F)(F)F)c1)C(C)(C)C (configuration not stated) | 0 | 0 | 0 | 0 | 13µM | 0
Cn1c(=O)oc2cc(S(=O)(=O)CCC(=O)NCCc3ccccc3)ccc21 | 0 | 0 | -65 | 0 | 0 | 0
Oc1ccc(C=NNc2ccccn2)c(O)c1 | 0 | 0 | 0 | - | 0 | -
CN(Cc1ccccc1)C(=O)OCc1cn(Cc2cccc(F)c2)nn1 | - | - | - | - | - | 0
COc1ccc(CNC(=O)C[C@H]2C[C@H](C(=O)N(C(C)C)C(C)C)[C@@]3(C)c4[nH]c5ccc(Cl)cc5c4CCN3C2=O)cc1OC | 13µM | 0 | 0 | 0 | 0 | ?
CCOc1ccc(C(=O)CCC(=O)N2CCN(S(=O)(=O)c3cccc(F)c3)CC2)cc1 | 0 | 0 | -49 | 0 | 0 | 0
COc1ccc(-c2csc(C(O)c3ccc(F)c(OC)c3)n2)cn1 (configuration not stated) | 35µM | 0 | 0 | - | 0 | 0
COc1ccc(S(=O)(=O)N(C(=O)c2ccncc2)c2ccc3oc4c(c3c2)CCCC4)cc1 | 0 | ? | -41.6 | 0 | 0 | 0
COc1ccc(N2C(=O)CSC23C(=O)N2c4c(cccc43)C(C)=CC2(C)C)cc1 (configuration not stated) | 0 | 16µM | 0 | 0 | 0 | 0
Fc1cccc(Cn2ccc3ccc(-c4ccc5ccn(Cc6ccccc6)c5c4)cc32)c1 | - | - | - | - | - | 0
Cc1ccc2c(c1)CCCN2C(=O)c1ccoc1C | 0 | 0 | 0 | 0 | 0 | 5.6µM
Cc1ccc(Nc2ncnc3ccccc23)cc1 | 0 | 0 | 0 | 0 | 0 | 0
O=C(O)CC1c2ccccc2CCN1C(=O)Nc1cc(Cl)ccc1Cl (configuration not stated) | 0 | - | - | - | 0 | 0
CC(C)n1ncc2c(C(=O)Nc3cccc(C#N)c3)cc(C3CC3)nc21 | 22.4µM | 0[1.84 µM] | 0 | 0 | 0 | 0
O=C(c1ccccc1)N1CCN(CC(O)COc2cccc3ccccc23)CC1 (configuration not stated) | 0 | 0 | 0 | 0 | 0 | 0
CCOC(=O)c1c(NC(C)=O)sc2c(O)cccc12 | 0 | - | 0 | 0 | 0 | 0
O=C(N/N=C/c1sc(N2CCOCC2)nc1-c1ccccc1)c1ccccc1O | 14.1µM | 0 | 0 | 0 | 0 | 0
Cc1ccc(CNc2nc(-c3ccco3)nn2C(=O)c2ccccc2[N+](=O)[O-])cc1 | 0 | - | - | - | 0 | 0
COc1cccc(C(=O)Oc2ccc3ccc(O)cc3c2)c1 | 20µM | 0 | 0 | 0 | 0 | 0
COc1ccc(OC(=O)c2cn(-c3cccc(OC)c3)c(=O)c3ccccc23)cc1 | 0 | - | - | - | 0 | 0
O=C(CNc1cccc(Cl)c1)NNC(=S)NCc1ccccc1 | 0 | 0 | 0 | 0 | 0 | 0
COc1ccc(CNC(=O)O[C@H]2CC[C@@]34CCCN3C(=O)CCC[C@H]4[C@H]2C)cc1 | - | - | - | - | - | 0
O=C(CSc1nccn(-c2cccc(F)c2)c1=O)Nc1ccc(Cl)cc1F | 18µM | 0 | 0 | 0 | 0 | 0
O=C(/C=C/c1ccc(Cl)cc1Cl)Nc1ccncc1 | 0 | 0 | 0 | 0 | 0 | -
SMILES | TDP-43 yeast inh | aSyn yeast inh | CCT modulator | MmCpn inh | Abeta rescue | FUS suppressor
O=C(Nc1ccccc1Cl)O[C@@H]1CC[C@@]23CCCN2C(=O)CCC[C@H]3C1 | - | - | - | - | - | 0
O=C(Nc1cc(Cl)ccc1-n1cncn1)c1cc(F)c(F)c(F)c1F | 22µM | 0 | 0 | 0 | 0 | 0
O=C(N/N=C/c1ccc(OCc2ccccc2)cc1)c1ccncc1 | 0 | 0 | 0 | 0 | 0 | 0
OC(c1ccc(F)c(F)c1)c1nc(-c2ccc(Cl)cc2)cs1 (configuration not stated) | ? | ? | 0 | - | 0 | 0
Cc1ccccc1C(=O)NC(=S)Nc1ccccc1N1CCCC1 | ? | 0 | 0 | 0 | ? | 0
Cc1ccc(NC(=O)c2sc3nc[nH]c(=O)c3c2C)cc1C | 0 | - | - | - | 0 | 0

From PubChem BioAssay
